Screens deposited in PubChem BioAssay by National Center for Advancing Translational Sciences (NCATS).
Shiga inhibitor = inhibitors of Shiga toxin in Vero cells. 9.2% of 290,000 active. Vero cells, Shiga toxin protein synthesis inhibition reporter. inhibition, % at 38.7 µM; in the data active means inhibition mostly above about 28%, no sharp cut-off; inactive means mostly below about 43%; further: 0% is about no effect
HCV inhibitor = blocks hepatitis C virus | 3.4% of 340,000 active | AID 651820 | Huh7.5.1 HCVcc-Cre infection, luciferase reporter, 44 h | Potency, µM (highest dose often 41.8 µM), without a hit: at the highest dose activity change, negative = inhibition, usual class: inhibitors; further: potency means the concentration at half of the fitted maximal effect; on the % scale 0 is the no-effect control and ±100 the full control effect
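Cells (1,000/well) were plated 4 h before compound, then infected with HCVcc-Cre virus (~0.5 moi). After 44 h further culture, infection was read as luciferase luminescence following a 15 min substrate incubation at room temperature.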
Pf growth 96h = inhibits malaria parasite growth, 96 h | AID 504834 | Potency, µM (doses to about 28.7 µM), inactives show at the top dose activity change, negative = inhibition, most hits filed as inhibitors | P. falciparum luciferase reporter growth, 96 h | 6.9% of 320,000 active; further: potency means the concentration at half of the fitted maximal effect; on the % scale 0 is the no-effect control and ±100 the full control effect
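Two-generation exposure (96 h) targets delayed-death phenotype. Reporter parasites carrying integrated firefly luciferase, in red cells at 2% hematocrit and 0.05% parasitemia final, kept at 37 C, 5% CO2; luminescence loss indicates inhibition.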
AMA1 RON2 block = inhibitors of Plasmodium falciparum AMA1-RON2 interaction; AlphaScreen AMA1-biotinylated RON2 peptide binding; Potency, µM (series often up to 58.2 µM), inactives show at the top dose activity change, negative = inhibition, usual class: inhibitors; 0.2% of 360,000 active;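 further: potency means the concentration at half of the fitted maximal effect; 0% = vehicle wells and -100% = peptide control; nearly all actives have a fitted effect of over 45% in size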
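AMA1 (3D7) with his tag at 25 nM final met compounds first, then biotinylated RON2 peptide at 25 nM; detection used donor plus acceptor beads, 10 µg/mL apiece, read by AlphaScreen after 30 min at room temperature.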
CHX counter = counter-screen hit for Shiga toxin inhibitors, cycloheximide; cell reporter, cycloheximide protein synthesis inhibition counterscreen; max response, %; 12% of 300,000 active; AID 2314; in the data active means max response mostly above about 13%, no sharp cut-off; inactive means mostly below about 14%; further: read at 38.3 µM for the half of the compounds with a filed dose; 0% is about no effect
Pf growth 48h = inhibits P. falciparum growth in the first generation, 48 h; P. falciparum luciferase growth in erythrocytes, 48 h; 5.9% of 310,000 active; Potency, µM (highest dose often 28.7 µM), inactives show top-dose activity change, negative = inhibition, usual class: inhibitors; further: potency means the concentration at half of the fitted maximal effect; on the % scale 0 is the no-effect control and ±100 the full control effect
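Firefly luciferase activity from engineered P. falciparum reports growth; inhibitors lower the luminescent signal. Cultures contained 2% hematocrit erythrocytes at 0.1% final parasitemia.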
* = called active by the depositor; ? = inconclusive; · = not tested or not shown; [ ] = remark or other dose. Sampled rows, rich in hits. Any-hit rate of the full collection: about 21%. Unless noted, the call rests on the fitted dose curve; in most records, active means well fitted curve in the direction sought with a large enough effect; inconclusive means small, poorly fitted or top-dose-only effect, or another doubt; inactive means no such curve, though single readings can be large; an effect the other way counts as inactive or inconclusive.

SMILES	Shiga inhibitor	HCV inhibitor	Pf growth 96h	AMA1 RON2 block	CHX counter	Pf growth 48h
Cc1cc(Br)cn2c(Cc3ccsc3)c(-c3cccc(Br)c3)nc12	·	·	·	-10.4%	·	·
COc1ccc(CCNC(=O)/C=C/c2ccco2)cc1	18.2	-5.3%	-13.9%	-0.3%	-2.9	-6.6%
COc1ccc(C2=C/C(=C\c3ccccc3OC(C)=O)C(=O)O2)cc1	103.4*	-2.7%	36.7%	7.7%	22.1*	27.7%
C=C(C(=O)c1ccccc1)C(CC(=O)c1ccccc1)c1ccccc1 (configuration not stated)	-4.1	12.6µM*	0.0%	1.2%	1.8	?
CCOC(=O)CSc1ncnc2c1sc1nc(N3CCOCC3)c3c(c12)CCCC3	10.2	5.0%	-11.5%	12.2%	12.8	·
Fc1ccccc1Nc1nc2c(s1)CCc1ccccc1-2	85.5*	?	1.5%	·	72.5*	268.7%
CC(C)(C)NC(=O)C(c1ccc(C(F)(F)F)cc1)n1c(=O)c(-c2cc3ccccc3[nH]2)nc2ccccc21 (configuration not stated)	·	·	·	93.1%	·	·
COc1cccc(C(=O)NCC(=O)N/N=C/c2ccc3c(c2)OCO3)c1	82.8*	7.7%	?	-3.0%	43.6*	41.6%
Cc1c(C(=O)N2CCC3(CC2)OCCO3)sc2ncnc(N3CCN(c4ccccn4)CC3)c12	23.6	?	11.7µM*	-2.4%	1.0	?
Cc1ccc(NC(=O)CCN2CCN(C/C=C/c3ccccc3)CC2)cc1C	-14.9	-25.9%	89.2%	-14.0%	2.5	6.57µM*
COc1ccc(C(=O)Nc2cc(C)nn2-c2nc3ccccc3[nH]2)c(OC)c1	20.1	?	-131.3%	100.7%	20.2*	?
Cc1cccc(C)c1NC(=O)C1CCCN1C(=O)Nc1cccc(F)c1 (configuration not stated)	-3.0	19.4%	?	0.8%	1.7	3.2%
C[C@H](CO)N1C[C@H](C)[C@@H](CN(C)S(C)(=O)=O)Oc2ccc(NC(=O)c3ccncc3)cc2C1=O	·	24.7%	·	-5.0%	·	·
CCOc1cc(/C=C(\CC(=O)O)c2nc3ccccc3s2)ccc1OC	28.8	0.7%	7.9%	5.6%	8.8	?
Cn1sc(NC(=O)c2ccc(Cl)cc2)nc1=O	32.5	6.8%	265.9%	-7.6%	13.6*	71.0%
O=C(COc1ccc(Cl)cc1)N(c1ccc(Cl)cc1)C1CN2CCC1CC2 (configuration not stated)	-13.3	25.1µM*	?	0.0%	-3.1	0.0%
COc1ccc(/C=C(\NC(=O)/C=C/c2ccco2)C(=O)NCCc2nc3ccccc3[nH]2)cc1	-7.9	2.4%	-22.8%	22.4%	-0.5	-10.7%
CCN(CC1COc2ccccc2O1)C(=S)NCCCN(C)C (configuration not stated)	-4.0	-23.2%	10.4µM*	-5.2%	-4.6	90.8%
O=C(CCc1ccc(S(=O)(=O)N2CCOCC2)cc1)Nc1ccc(F)cc1[N+](=O)[O-]	·	-14.9%	·	-6.5%	·	·
COc1ccc(N2CC(C(=O)N3CCN(c4ccccc4)CC3)CC2=O)cc1 (configuration not stated)	-4.4	3.6%	?	13.3%	1.9	-5.7%
O=C(Nc1ccc(CN2CCCCC2)cc1)Nc1ccc(Br)cc1Cl	7.4	15.8µM*	12.8%	4.8%	-1.3	?
COc1ccc(-n2c(SC3CCOC3=O)nc3ccccc3c2=O)cc1Cl (configuration not stated)	-9.9	-17.8%	-3.5%	8.6%	-2.3	-3.7%
CCN(CC)C(=O)CCc1nnc(Cc2cccc(C(F)(F)F)c2)o1	-10.6	-0.4%	16.9%	-2.7%	5.4	34.3%
O=C(N/N=C1\CC2CC=CC12)c1ccc(Br)cc1 (configuration not stated)	48.0	36.7%	-2.8%	11.4%	27.8	12.2%
CCN=C1NN=C(c2cc(C)n(Cc3ccco3)c2C)CS1	138.4*	-23.2%	-27.1%	48.2%	86.6*	-45.4%
SMILES	Shiga inhibitor	HCV inhibitor	Pf growth 96h	AMA1 RON2 block	CHX counter	Pf growth 48h
FC(F)(F)c1ccc(NC(=S)NCc2ccccc2)cc1	-1.0	-5.4%	?	26.2%	3.0	-94.0%
CCC(C)n1c(SCC(=O)NC2CC2)nc2ccccc2c1=O (configuration not stated)	·	·	·	-4.7%	·	·
Cc1ccc(C)c(N2N=C(C(=O)N(CC(C)C)c3c(N)n(Cc4ccccc4)c(=O)[nH]c3=O)CCC2=O)c1	-12.6	-6.6%	7.38µM*	1.8%	1.2	13.1µM*
Cc1ccc(C)c(N2CCN(C(=O)CCCn3c(=S)[nH]c4cc5c(cc4c3=O)OCO5)CC2)c1	-9.2	?	?	110.8%	-0.7	11.7µM*
O=C(CSc1ncccn1)NC1CCS(=O)(=O)C1 (configuration not stated)	8.9	34.6%	42.8%	-4.2%	-4.3	101.6%
C#C[C@]1(OC(C)=O)CCC2C3CCC4=CC(=O)CC[C@@H]4C3CC[C@@]21C (some centres not stated)	-3.9	?	-2.5%	10.4%	-1.1	23.0%
